# Bioassay records: PubChem, National Center for Advancing Translational Sciences (NCATS)
# AmpC no deterg – inhibitors of E. coli AmpC beta-lactamase without detergent. P00811. AmpC nitrocefin hydrolysis, absorbance 480 nm, 0.0001% Triton. Potency, µM (doses to about 57.1 µM), for the others: at the top dose activity change, negative = inhibition, usual class: inhibitors. 330,000 compounds, 0.52% hits;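 also: plate controls were no compound for no effect and no enzyme for full effect; nearly all actives have a fitted effect of over 20% in size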
# Target sequence (P00811 whole entry, looked up): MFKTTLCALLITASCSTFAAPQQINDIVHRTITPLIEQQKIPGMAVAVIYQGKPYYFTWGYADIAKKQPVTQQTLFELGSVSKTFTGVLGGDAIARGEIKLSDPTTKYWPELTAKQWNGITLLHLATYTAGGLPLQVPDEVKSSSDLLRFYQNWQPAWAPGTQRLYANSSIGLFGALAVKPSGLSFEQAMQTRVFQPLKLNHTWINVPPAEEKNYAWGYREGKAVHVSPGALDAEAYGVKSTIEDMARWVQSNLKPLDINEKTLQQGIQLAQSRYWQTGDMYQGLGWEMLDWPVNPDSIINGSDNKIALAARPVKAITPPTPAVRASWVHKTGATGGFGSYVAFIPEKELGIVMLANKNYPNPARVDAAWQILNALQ
#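 20 mM phosphate pH 7.0 + 0.01% (detergent screen) or 0.0001% Triton X-100; 5.3 nM AmpC reagent; cpd preinc 15 min RT; nitrocefin (800 uM stock) to start; A480 q20 s × 4 min; Activity was normalised to no-enzyme and no-compound control wells.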
# AmpC detergent – inhibitors of E. coli AmpC beta-lactamase with detergent. P00811. AmpC hydrolysis of nitrocefin, absorbance 480 nm, 0.01% Triton. Potency, µM (doses to about 114 µM), without a hit: at the highest dose activity change, negative = inhibition, actives largely listed as inhibitors. 370,000 compounds, 0.041% hits. AID 485294;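 also: 0% = no-compound wells and -100% = no-enzyme wells; nearly all actives have a fitted effect of over 25% in size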
#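 AmpC (5.3 nM in the dispensed reagent) in 20 mM phosphate pH 7.0 with 0.01% (detergent screen) or 0.0001% Triton X-100 was preincubated with compounds for 15 min at room temperature. Nitrocefin was then added from an 800 uM solution, and hydrolysis was followed at 480 nm.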
# Pf growth 96h – inhibits malaria parasite growth, 96 h | Potency, µM (top dose mostly 28.7 µM), without a hit: top-dose activity change, negative = inhibition, actives largely listed as inhibitors | AID 504834 | P. falciparum luciferase reporter growth, 96 h | 320,000 compounds, 6.9% hits
#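 Plates of compound plus infected erythrocytes (2% hematocrit, 0.05% parasitemia final) incubate 96 hours, 37 C, 5% CO2. Detection reagent added; reduced luminescence from the parasites' luciferase reporter flags inhibition.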
# AMA1 RON2 block – disrupts binding of P. falciparum AMA1 to RON2; AlphaScreen AMA1-biotinylated RON2 peptide binding; Potency, µM (doses to about 58.2 µM), for the others: at the highest dose activity change, negative = inhibition, hits mostly inhibitors; 360,000 compounds, 0.2% hits; AID 720542;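 also: 0% = vehicle wells and -100% = peptide control; nearly all actives have a fitted effect of over 45% in size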
#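 AMA1 (3D7) with his tag at 25 nM final met compounds first, then biotinylated RON2 peptide at 25 nM; detection used donor plus acceptor beads, 10 µg/mL apiece, read by AlphaScreen after 30 min at room temperature.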
# Pf growth 48h – P. falciparum growth inhibition at 48 hours (one generation); 310,000 compounds, 5.9% hits; Potency, µM (top dose mostly 28.7 µM), for inactives: at the top dose activity change, negative = inhibition, actives largely listed as inhibitors; P. falciparum luciferase growth in erythrocytes, 48 h
#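 In quantitative HTS format, infected erythrocytes bearing luciferase-reporter parasites were treated for a single generation at 37 C. Luminescence after adding detection reagent served as the growth measure.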
# HCV inh – HCV inhibition. Huh7.5.1 HCVcc-Cre infection, luciferase reporter, 44 h. Potency, µM (doses to about 41.8 µM), without a hit: top-dose activity change, negative = inhibition, usual class: inhibitors. 340,000 compounds, 3.4% hits. AID 651820
#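 Compounds are dispensed onto cells plated 4 h earlier at 1,000 per well, with HCVcc-Cre virus (about 0.5 moi) added next. Following 44 h of culture, luminescent signal is measured for 15 sec after 15 min with substrate at room temperature.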
# * marks the source's active call; other numbers are inactive results; ? = inconclusive; . = no result given; [ ] = another dose, or the depositor's remark. Only some compounds are listed: those with a hit (about 11% of all), similar ones and a draw of the others. Calls follow the shape of the dose curve; as a rule, active = well fitted curve in the direction sought with a large enough effect; inconclusive = small, poorly fitted or top-dose-only effect, or another doubt; inactive = no such curve, though single readings can be large; an effect the other way counts as inactive or inconclusive. Unless noted, % is scaled to controls: 0 for no effect and ±100 for the full control effect; potency is read from the fitted curve at half-maximal effect.
SMILES,AmpC no deterg,AmpC detergent,Pf growth 96h,AMA1 RON2 block,Pf growth 48h,HCV inh
CC(C)(C)n1nnnc1C(c1ccc(F)cc1)N(Cc1ccc(F)cc1)Cc1ccco1 (stereo not drawn),-22%,-4%,-16%,-4%,?,?
COc1ccc(OCC(O)CN2CCCCC2)cc1 (stereo not drawn),-11%,-18%,18%,0%,.,11%
CC(=O)c1cccc(NC(=O)c2oc(=O)c3ccccc3c2-c2ccccc2)c1,.,-7%,.,.,.,.
Cc1cc(Nc2cccc(C(F)(F)F)c2)nc2ccc(NC(=O)c3ccc(N(C)C)cc3)cc12,.,3%,.,.,.,.
COc1ccc(-c2oc(=O)c3cc(OC)c(OC)cc3c2C#CCCO)cc1,144%,.,.,-1%,.,3.2µM*
COc1ccc(Cc2nnc(-c3cccc(C)c3)o2)cc1OC,57%,9%,-3%,9%,29%,-15%
C=CCn1c(CCNC(=O)c2ccccc2F)nnc1SCC(=O)Nc1nc2ccccc2s1,3%,1%,12µM*,4%,.,-30%
Cc1nn(C)c(C)c1S(=O)(=O)N(CC(=O)NCc1cccs1)c1ccc(C(C)C)cc1,23%,?,9.3µM*,-1%,1%,-9%
O=C(c1ccc(COc2ccccc2)o1)N1CCN(S(=O)(=O)c2ccccc2Cl)CC1,16%,?,?,-8%,13µM*,?
Cc1cc(N2CCCC2)ccc1NC(=O)COc1cccc(C(F)(F)F)c1,8%,-6%,0%,3%,7%,13µM*
COc1ccc(CCN2C(=O)c3[nH]nc(-c4ccccc4O)c3C2c2ccc(OC)c(OC)c2)cc1 (stereo not drawn),.,18%,.,.,.,.
O=C(Nc1cc(Sc2ccccn2)cc([N+](=O)[O-])c1)c1ccc([N+](=O)[O-])cc1,?,-13%,3.3µM*,-4%,13µM*,?
O=C(Cn1cnc2onc(-c3ccc(F)cc3)c2c1=O)Nc1cccc(C(F)(F)F)c1,.,0%,.,.,.,.
COc1ccc(C(=S)N2CCN(S(=O)(=O)c3ccccc3)CC2)cc1,-11%,-3%,?,-5%,-26%,-26%
Cc1ccc(CCNC(=O)C2CCCN(S(=O)(=O)c3ccc4c(c3)oc(=O)n4C)C2)cc1 (stereo not drawn),.,9%,.,.,.,.
Cc1onc(-c2c(Cl)cccc2Cl)c1C(=O)N1CCc2ccccc2C1,36%,?,7.4µM*,1%,10µM*,32%
Cc1ccccc1OCC(=O)NCc1ccccc1,-5%,-10%,3.7µM*,8%,20%,10%
CCc1cnc2c(c1SCC(=O)NCc1ccccc1)c(=O)n(C)c(=O)n2C,.,3%,.,.,.,.
CCN(C[C@H]1N[C@@](Cc2ccccc2)(C(=O)OC)[C@H]2C(=O)N(Cc3ccccc3)C(=O)[C@@H]12)S(=O)(=O)c1ccc(C)cc1,-32%,.,.,-7%,.,7.1µM*
CCCCCCC(=O)N(O)C1CC(=O)N(Cc2ccccc2)C1=O (stereo not drawn),-44%,?,.,1%,5.9µM*,-7%
Clc1ccc(/C=N/Nc2nnc(Cl)c3ccccc23)cc1,-11%,?,-11%,6%,332%,7%
COc1ccc(C2c3ccc4ccccc4c3Oc3ncn(CCO)c(=N)c32)cc1OC (stereo not drawn),224%,2%,?,-12%,10µM*,10µM*
Cc1cc(C)c(NC(=O)C2CCCN(C(=O)c3cnn(-c4ccccc4)c3-n3cccc3)C2)c(C)c1 (stereo not drawn),.,16%,.,.,.,.
Cc1c(C)c2cc3c(c(C)c2oc1=O)OCN(CCc1ccccc1)C3,.,6%,.,.,.,.
CCC(=O)N1CCc2cc(Br)cc(S(=O)(=O)NCCc3ccccc3)c21,.,4%,.,.,.,.
SMILES,AmpC no deterg,AmpC detergent,Pf growth 96h,AMA1 RON2 block,Pf growth 48h,HCV inh
COc1ccc(-c2nc(N)nc(C)c2Oc2ccccc2Br)c(O)c1,20%,0%,-4%,-8%,?,?
COC(=O)CCCC(=O)N1CCC(CO)(CCc2ccccc2)CC1,69%,?,?,-2%,3%,25%
Cc1ccc(-c2cc(C(=O)NCc3ccc4c(c3)OCO4)[nH]n2)c(O)c1C,-53%,-4%,12µM*,72%,0%,-12%
NS(=O)(=O)c1ccc(Sc2ccccn2)c([N+](=O)[O-])c1,-17%,-1%,-3%,-15%,-12%,12%
CCOCCCN(C)C1CCN(C(=O)c2oc3ccccc3c2NC(=O)c2cccc([N+](=O)[O-])c2)CC1,46%,0%,63%,6%,?,14µM*
COc1ccc(OC)c(NC(=O)CN2C(=O)C3(OCCCO3)c3ccccc32)c1,-2%,-11%,5.2µM*,-10%,-27%,-17%
O=C(Nc1ccc(Br)cc1)c1cccc(N2C(=O)C3C4CCC(C4)C3C2=O)c1 (stereo not drawn),-8%,-10%,-7%,-2%,-7%,25µM*
COc1ccc(-c2cn(-c3ccc(C)c(Cl)c3)c(=S)[nH]2)cc1OC,-26%,-13%,63%,55%,10µM*,?
Cc1ccccc1CNCCCSc1nnnn1C,.,18%,.,.,.,.
O=C(COc1ccccc1)Nc1ccc(S(=O)(=O)N2CCCCCC2)cc1,-49%,5%,?,-19%,.,-2%
c1ccc(Nc2nc(N3CCCCC3)nc(N3CCCCC3)n2)cc1,-30%,-19%,9.3µM*,2%,.,0%
COc1ccc(CNC(=O)Cn2ncc3c([nH]c4ccccc43)c2=O)cc1,.,11%,.,.,.,.
CCOc1ccc(CNC(=O)c2cc3ccccn3n2)cc1OC,.,4%,.,.,.,.
COc1ccc(Cl)cc1NC(=O)COC(=O)c1cc(NS(=O)(=O)c2cccs2)ccc1O,20µM*,-12%,8%,10%,0%,-26%
CC1CCN(C(=O)c2ccc(COc3ccccc3Cl)o2)CC1,41%,-5%,10µM*,-7%,?,-27%
CCN(CC(=O)Nc1ccc(S(=O)(=O)N2CCCC2)cc1)CC(=O)Nc1ccccc1C(F)(F)F,31%,.,.,85%,.,11µM*
O=C(O)C1CC(=O)N(CCc2c[nH]c3ccccc23)C1 (stereo not drawn),-16%,?,0%,15%,19%,14%
CCN(CC)CCCN(Cc1cc2cc3c(cc2[nH]c1=O)OCO3)C(=O)Nc1ccccc1OC,0.4µM*,-1%,10µM*,-10%,?,3%
CCc1ccc(S(=O)(=O)c2nnn3c2nc(NC2CCCC2)c2sccc23)cc1,.,14%,.,.,.,.
Cc1ccsc1CN(C(=O)COc1cccc(C)c1C)C1CCS(=O)(=O)C1 (stereo not drawn),.,3%,.,.,.,.
